# Test results from PubChem BioAssay (NCI).
# Compounds without any hit were thinned out: in the full panel of roughly 79,000, 15% have a hit. A number with no mark means an inactive call. Active and inactive are the calls of the source. Rule as the data show it: active = growth inhibition above about 70%; inactive = the rest.
# Assay: NCI Yeast Anticancer Drug Screen. Data for the sgs1 mgt1 strain (AID 161);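 also: 0% = growth of cultures given vehicle only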
# Details: S. cerevisiae sgs1 mgt1 strain, at 50.0 µM (retest, dose inferred, filed as 5.0), hits give high values
# Summary of the method: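 Inhibition of yeast growth, normalised to vehicle-treated controls, is reported for a strain bearing genetic alterations in DNA damage repair.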
row,Compound,growth inhibition
1,CCOC(=O)NC(NNc1ccc([N+](=O)[O-])cc1[N+](=O)[O-])(C(F)(F)F)C(F)(F)F,99% (active)
2,O=C1/C(=C/c2cccc(O)c2)COc2ccccc21,98% (active)
3,CNC1=C2NC(=O)/C(C)=C\C=C\C(C)C(O)C(C)C(O)C(C)C(OC(C)=O)C(C)C(OC)/C=C/OC3(C)Oc4c(C)c(O)c(c(c4C3=O)C1=O)C2=O (stereo not given),55%
4,COc1ccc(Cc2c(-c3ccc(C)cc3)n[nH]c(=O)c2C2C(=O)N(c3ccccc3)N=C2c2ccccc2)cc1 (stereo not given),97% (active)
5,Cc1ccc(Cc2n[nH]c(=O)n2N2C(=O)c3ccccc3C2=O)cc1,9%
6,COc1cc2c(c(C3C(=O)N(C)c4ccc(Br)cc43)c1OC)OCO2 (stereo not given),10%
7,CCCCCCCCC1N(C)CCCN1C,98% (active)
8,C1=Cc2ccccc2/C1=C/c1ccccc1,97% (active)
9,COC(=O)c1ccc2ccccc2c1C(=O)c1ccc(F)cc1,95% (active)
10,CCNC(=S)N/N=C(/C)c1cccc(/C(C)=N\NC(=S)NCC)n1,24%
11,c1ccc2c(c1)ccc1ncccc12,38%
12,Cc1nc(N)nn1C,-1%
13,COC(=O)C1=C(C)NC(C)=C(C(=O)OC)C1c1ccc(NCc2ccccc2)c([N+](=O)[O-])c1,73% (active)
14,CCc1ccccc1NC(=O)C(C#N)C1=C(Cl)C(=O)c2ccccc2C1=O (stereo not given),98% (active)
15,O=C(O)c1ccc2ccccc2c1C(=O)c1cccc2ccccc12,21%

# Same assay, conditions: S. cerevisiae sgs1 mgt1 strain, at 50.0 µM, hits give high values
row,Compound,growth inhibition
1,CCN(CC)CCOC(=O)C1CCCCC1C(=O)C1CCCCC1 (stereo not given),21.4%
2,O=c1c2cc(Br)ccc2ncn1COCc1ccccc1,87.2% (active)
3,C=C1C(=O)OC2C1CCC(=C)C1CC(O)C(=C)C12 (stereo not given),93.6% (active)
4,CCC(CC)=NNc1ccc([N+](=O)[O-])cc1,97.8% (active)
5,CCN(CC)CCNc1ccc(C)c2oc3ccc(O)cc3c(=O)c12,81.5% (active)
6,CCOC(=O)C[P+](c1ccc(C)cc1)(c1ccc(C)cc1)c1ccc(C)cc1,95.8% (active)
7,Cc1ccc(C)c(C(=O)/C=C/C(=O)O)c1,61.5%
8,CCCC/C=C(/CCCCOCOCCOC)[Si](C)(C)C,15.9%
9,C=C1C2Oc3ccccc3C1N(c1ccccc1)O2 (stereo not given),66%
10,NC(=O)N/N=C1/CC2CCCCC2c2ccccc21 (stereo not given),58%
11,CC(CCN)(CCN)[N+](=O)[O-],-13.6%
12,COC(=O)/C=C(\NC1CC(OC2C[C@](O)(C(C)=O)Cc3c(O)c4c(c(O)c32)C(=O)c2c(OC)cccc2C4=O)OC(C)C1O)C(=O)OC (stereo not given in full),97.7% (active)
13,CCOc1ccc(N=Nc2ccccc2)cc1,-19.8%
14,O=C(CNS(=O)(=O)Cc1ccccc1)NCC(=O)NNc1ccccc1,58.2%
15,CC1(C)c2ccccc2Cc2cc3ccccc3nc21,90.2% (active)
16,CC(=O)Nc1ccc(C(C)(C)c2ccc(C)cc2)cc1,24.1%
17,CC[C@]1(O)C[C@H]2[C@@H]3CCc4cc(OC)ccc4[C@H]3CC[C@]2(C)[C@H]1O,49.9%
18,CCCCSc1nc2c([nH]1)c(=S)n(C)c(=S)n2C,55.5%
19,CN(Cc1cc(C(C)(C)C)cc(Br)c1O)Cc1cc(C(C)(C)C)cc(Br)c1O,58.8%
20,Oc1cc2c(cc1C(c1ccc(F)cc1)N1CCCCC1)OCO2 (stereo not given),85.5% (active)

row,Compound,growth inhibition
1,CCCCCCCN(CCCCCCC)CC(O)Cc1cc2c(c3ccccc13)CCCC2 (stereo not given),99.5% (active)
2,Cc1c2ccncc2c(C)c2c1sc1ccccc12,88.8% (active)
3,c1ccc2c(c1)OCC(CNCCNCC1COc3ccccc3O1)O2 (stereo not given),87.5% (active)
4,CC(C)(C)c1ccc(Sc2ncnc3ccccc23)cc1,89.5% (active)
5,C(#Cc1ccccc1)Sc1ccccc1,65.7%
6,CCOC(=O)NC(NNc1ccc([N+](=O)[O-])cc1[N+](=O)[O-])(C(F)(F)F)C(F)(F)F,98.4% (active)
7,O=C1/C(=C/c2cccc(O)c2)COc2ccccc21,96.2% (active)
8,CNC1=C2NC(=O)/C(C)=C\C=C\C(C)C(O)C(C)C(O)C(C)C(OC(C)=O)C(C)C(OC)/C=C/OC3(C)Oc4c(C)c(O)c(c(c4C3=O)C1=O)C2=O (stereo not given),45.7%
9,COc1ccc(Cc2c(-c3ccc(C)cc3)n[nH]c(=O)c2C2C(=O)N(c3ccccc3)N=C2c2ccccc2)cc1 (stereo not given),98.2% (active)
10,Cc1ccc(Cc2n[nH]c(=O)n2N2C(=O)c3ccccc3C2=O)cc1,-33.4%
11,COc1cc2c(c(C3C(=O)N(C)c4ccc(Br)cc43)c1OC)OCO2 (stereo not given),11.3%
12,CCCCCCCCC1N(C)CCCN1C,49%
13,C1=Cc2ccccc2/C1=C/c1ccccc1,88% (active)
14,COC(=O)c1ccc2ccccc2c1C(=O)c1ccc(F)cc1,96.2% (active)
15,CCNC(=S)N/N=C(/C)c1cccc(/C(C)=N\NC(=S)NCC)n1,63.7%
16,c1ccc2c(c1)ccc1ncccc12,47.6%
17,Cc1nc(N)nn1C,-3.55%
18,COC(=O)C1=C(C)NC(C)=C(C(=O)OC)C1c1ccc(NCc2ccccc2)c([N+](=O)[O-])c1,12.3%
19,CCc1ccccc1NC(=O)C(C#N)C1=C(Cl)C(=O)c2ccccc2C1=O (stereo not given),97.3% (active)
20,O=C(O)c1ccc2ccccc2c1C(=O)c1cccc2ccccc12,90.4% (active)
